Test results from PubChem BioAssay (EPA / NIEHS).
Inconclusive results are not listed. Active and inactive are the calls of the source. The calls were made as follows, unless noted: active = hit-call score of the fitted dose curve at least 0.9, where 1 is the maximum; inactive = score below 0.9.

How the values were obtained:
[1] = biological target: Retinoic acid receptor RXR-alpha (Homo sapiens) (UniProt P19793); test: TOX21_TR_RXR_BLA_Antagonist_Followup_ratio: Tox21 Thyroid Hormone Receptor beta Retinoid X Receptor alpha (RXRa) Antagonism Beta-lactamase (BLA) Follow-Up Assay, Ratio (AID 2283972; active = hit-call score of the fitted dose curve at least 0.9, where 1 is the maximum)
Outline: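 Antagonist mode used GAL4 UAS-driven beta-lactamase in HEK293T cells expressing RXRa, treated for 16 h with compound concentration series. Activity was taken from the blue/green (460:530 nm) ratio of cleaved to uncleaved substrate.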

[2] = TOX21_TR_RXR_BLA_Antagonist_Followup_viability: Viability Assessment in the Tox21 Thyroid Hormone Receptor beta Retinoid X Receptor alpha (RXRa) Antagonism Beta-lactamase (BLA) Follow-Up Assay (AID 2283979; active = hit-call score of the fitted dose curve at least 0.9, where 1 is the maximum)
Outline: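 RXRa-bla HEK293T cells (2,500/well, phenol red-free DMEM, 2% charcoal-stripped FBS) were attached 5 h, then exposed to compounds at 11 concentrations in triplicate for 16 h at 37C. Viability measured by CellTiter-Glo ATP luminescence, bidirectional fitting versus DMSO.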

[3] = CCTE_Simmons_MITO_basal_resp_rate: CCTE's HepG2 Seahorse XF Respirometric Screening Assay at Basal Respiratory State, Simmons Lab (AID 2284001); settings: actives raise or lower the signal
Outline: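 HepG2 oxygen consumption on Seahorse XF96 after compound injection, 7 concentrations 125 nM–100 uM final, reads every 6 min over 72 min. Triplicate biological replicates; bidirectional fit vs DMSO; fenpyroximate and 2,4-dinitrophenol controls.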

[4] = CCTE_Harrill_HTTr_Viability_DMEM_6hr: (Pilot) CCTE's 6-hour Cell Viability Assessment for the High-Throughput Transcriptomics (HTTr) Platform, in MCF-7 cells cultured in DMEM + 10% fetal bovine serum, Harrill Lab (AID 2283973)
Outline: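 MCF-7 cells in DMEM + 10% FBS, eight-point dilution series, 6 h exposure. Membrane integrity by propidium iodide exclusion with high-content imaging; bidirectional fit versus DMSO.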

[5] = CCTE_Harrill_HTTr_Viability_DMEM_12hr: (Pilot) CCTE's 12-hour Cell Viability Assessment for the High-Throughput Transcriptomics (HTTr) Platform, in MCF-7 cells cultured in DMEM + 10% fetal bovine serum, Harrill Lab (AID 2283974)
Outline: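 MCF-7 cells in DMEM + 10% FBS exposed 12 h to an eight-point dilution series; membrane integrity scored by propidium iodide exclusion with high-content imaging, bidirectional fitting versus DMSO.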

[6] = CCTE_Harrill_HTTr_Viability_DMEM_24hr: (Pilot) CCTE's 24-hour Cell Viability Assessment for the High-Throughput Transcriptomics (HTTr) Platform, in MCF-7 cells cultured in DMEM + 10% fetal bovine serum, Harrill Lab (AID 2283975)
Outline: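 MCF-7 cells in DMEM with 10% FBS exposed for 24 hours to an eight-point dilution series. Membrane integrity by propidium iodide exclusion with high content imaging; bidirectional fit against DMSO.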

[7] = CCTE_Harrill_HTTr_Viability_PRF_DMEM_6hr: (Pilot) CCTE's 6-hour Cell Viability Assessment for the High-Throughput Transcriptomics (HTTr) Platform, in MCF-7 cells cultured phenol red-free DMEM + 10% charcoal-stripped fetal bovine serum, Harrill Lab (AID 2283976)
Outline: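 MCF-7 cells in phenol red-free DMEM with 10% charcoal-stripped FBS exposed 6 hours to an eight-point dilution series. Propidium iodide exclusion imaged; curves fitted bidirectionally against DMSO.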

[8] = CCTE_Harrill_HTTr_Viability_PRF_DMEM_12hr: (Pilot) CCTE's 12-hour Cell Viability Assessment for the High-Throughput Transcriptomics (HTTr) Platform, in MCF-7 cells cultured in phenol red-free DMEM + 10% charcoal-stripped fetal bovine serum, Harrill Lab (AID 2283977)
Outline: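 MCF-7 cells in phenol red-free DMEM with 10% charcoal-stripped FBS exposed 12 hours to an eight-point dilution series. Viability assessed by high-content imaging of propidium iodide exclusion; bidirectional fit versus DMSO.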

[9] = CCTE_Harrill_HTTr_Viability_PRF_DMEM_24hr: (Pilot) CCTE's 24-hour Cell Viability Assessment for the High-Throughput Transcriptomics (HTTr) Platform, in MCF-7 cells cultured in phenol red-free DMEM + 10% charcoal-stripped fetal bovine serum, Harrill Lab (AID 2283980)
Outline: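 MCF-7 cells in phenol red-free DMEM with 10% charcoal-stripped FBS, eight-point dilution series, 24 h exposure. Membrane integrity by propidium iodide exclusion with high content imaging; bidirectional fit vs DMSO.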

[10] = CCTE_Harrill_HTTr_Apoptosis_DMEM_6hr: (Pilot) CCTE's 6-hour Apoptosis Assessment for the High-Throughput Transcriptomics (HTTr) Platform, in MCF-7 cells cultured in DMEM + 10% fetal bovine serum, Harrill Lab (AID 2283981)
Outline: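 Caspase-3/7 activation read by high content imaging with CellEvent Caspase 3/7 Green in MCF-7 cells (DMEM + 10% FBS), 6 h after dosing; eight-point dilution series. Bidirectional fitting relative to DMSO baseline.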

[11] = CCTE_Harrill_HTTr_Apoptosis_DMEM_12hr: (Pilot) CCTE's 12-hour Apoptosis Assessment for the High-Throughput Transcriptomics (HTTr) Platform, in MCF-7 cells cultured in DMEM + 10% fetal bovine serum, Harrill Lab (AID 2283982)
Outline: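 MCF-7 cells in DMEM + 10% FBS, exposed 12 h to an eight-point dilution series; caspase-3/7 activation imaged with CellEvent Green. Bidirectional fit versus DMSO.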

[12] = CCTE_Harrill_HTTr_Apoptosis_DMEM_24hr: (Pilot) CCTE's 24-hour Apoptosis Assessment for the High-Throughput Transcriptomics (HTTr) Platform, in MCF-7 cells cultured in DMEM + 10% fetal bovine serum, Harrill Lab (AID 2283983)
Outline: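 MCF-7 cells in DMEM + 10% FBS, eight-point dilution series, 24 h exposure. Caspase-3/7 activation imaged by high-content imaging with CellEvent Caspase 3/7 Green. Bidirectional curve fitting against DMSO baseline.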

[13] = CCTE_Harrill_HTTr_Apoptosis_PRF_DMEM_6hr: (Pilot) CCTE's 6-hour Apoptosis Assessment for the High-Throughput Transcriptomics (HTTr) Platform, in MCF-7 cells cultured phenol red-free DMEM + 10% charcoal-stripped fetal bovine serum, Harrill Lab (AID 2283984)
Outline: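 MCF-7 cells in phenol red-free DMEM + 10% charcoal-stripped FBS, eight-point dilution series, 6 h exposure. Caspase-3/7 activation imaged by high-content imaging with CellEvent Caspase 3/7 Green; bidirectional fit versus DMSO baseline.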

[14] = CCTE_Harrill_HTTr_Apoptosis_PRF_DMEM_12hr: (Pilot) CCTE's 12-hour Apoptosis Assessment for the High-Throughput Transcriptomics (HTTr) Platform, in MCF-7 cells cultured in phenol red-free DMEM + 10% charcoal-stripped fetal bovine serum, Harrill Lab (AID 2283985)
Outline: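 MCF-7 cells in phenol red-free DMEM with 10% charcoal-stripped FBS, eight-point dilution series, 12 h exposure. Caspase-3/7 activation imaged by high content imaging with CellEvent Green reagent; bidirectional fit vs DMSO.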

[15] = CCTE_Harrill_HTTr_Apoptosis_PRF_DMEM_24hr: (Pilot) CCTE's 24-hour Apoptosis Assessment for the High-Throughput Transcriptomics (HTTr) Platform, in MCF-7 cells cultured in phenol red-free DMEM + 10% charcoal-stripped fetal bovine serum, Harrill Lab (AID 2283986)
Outline: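 MCF-7 cells in phenol red-free DMEM with 10% charcoal-stripped FBS, exposed 24 h across an eight-point dilution series. Caspase-3/7 activation imaged with CellEvent Green by high content imaging; bidirectional fitting against DMSO.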

DIO1 (gene 1733) = test: CCTE_GLTED_hDIO1: CCTE's human Deiodinase 1 (DIO1) Inhibition Assay, Great Lakes Toxicology and Ecology Division (GLTED) Lab (AID 2283987; active = hit-call score of the fitted dose curve at least 0.9, where 1 is the maximum;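 also: isolated human DIO1 enzyme in a cell-free setup rather than cells; enzyme activity read as free iodide liberated from substrate via Sandell-Kolthoff colorimetry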)
Outline: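 Cell-free hDIO1 assay, triplicate plates. Absorbance of the Sandell-Kolthoff reaction reports enzyme-liberated iodide; iodinated chemicals or nitrite, iron and thiocyanate may interfere.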

[16] = biological target: Nucleoli Translocation, AR (gene 367) (UniProt P10275); test: UPITT_HCI_U2OS_AR_TIF2_Nucleoli_Agonist: University of Pittsburgh U2OS Androgen Receptor-Transcriptional Intermediary Factor 2 (AR-TIF2) Agonism High Content Imaging Assay for Nucleoli Translocation (AID 2283998; active = hit-call score of the fitted dose curve at least 0.9, where 1 is the maximum)
Outline: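 Red-tagged human androgen receptor co-expressed with GFP-tagged TIF2 serves as the binding reporter. Primary testing used 20 uM final (0.2% DMSO); follow-up dose response covered 0.195 to 50 uM final (0.5% DMSO).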

[17] = biological target: Ratio of Nucleoli Translocation and Cytoplasm, AR (gene 367) (UniProt P10275); test: UPITT_HCI_U2OS_AR_TIF2_Nucleoli_Cytoplasm_Ratio_Antagonist: University of Pittsburgh U2OS Androgen Receptor-Transcriptional Intermediary Factor 2 (AR-TIF2) Antagonism High Content Imaging Assay for Ratio of Nucleoli Translocation and Cytoplasm (AID 2283999; active = hit-call score of the fitted dose curve at least 0.9, where 1 is the maximum;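 also: antagonists lower the DHT-driven ratio of nucleolar to cytoplasmic red signal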)
Outline: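 U2OS cells expressing RFP-tagged human AR and GFP-tagged TIF2; compounds tested at 20 uM final (0.2% DMSO) in primary screen, 0.195–50 uM (0.5% DMSO) for concentration response. Readout: nucleolar-to-cytoplasmic red fluorescence ratio by high-content imaging, fitted relative to DHT.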

[18] = biological target: Ratio of Nucleoli Translocation and Cytoplasm, AR (gene 367) (UniProt P10275); test: UPITT_HCI_U2OS_AR_TIF2_Nucleoli_Cytoplasm_Ratio_Agonist: University of Pittsburgh U2OS Androgen Receptor-Transcriptional Intermediary Factor 2 (AR-TIF2) Agonism High Content Imaging Assay for Ratio of Nucleoli Translocation and Cytoplasm (AID 2284000; active = hit-call score of the fitted dose curve at least 0.9, where 1 is the maximum;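 also: hits raise the red nucleolar to cytoplasm ratio above vehicle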)
Outline: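 U2OS cells expressing RFP-tagged human AR and GFP-tagged TIF2; high-content imaging ratio of nucleolar to cytoplasmic red fluorescence, fitted as gain of signal vs DMSO. Single point at 20 uM final (0.2% DMSO); concentration-response 0.195-50 uM final (0.5% DMSO).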

[19] = TOX21_TR_RXR_BLA_Agonist_Followup_viability: Viability Assessment in the Tox21 Thyroid Hormone Receptor beta Retinoid X Receptor alpha (RXRa) Agonism Beta-lactamase (BLA) Follow-Up Assay (AID 2283970; active = hit-call score of the fitted dose curve at least 0.9, where 1 is the maximum)
Outline: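 RXRa-UAS-bla HEK293T cells seeded at 2,500/well in phenol red-free DMEM with 2% charcoal-stripped FBS, exposed to compound 16h at 37C/5% CO2 in qHTS. Viability read by CellTiter-Glo ATP luminescence; bidirectional fitting against DMSO baseline, signal loss indicating cytotoxicity.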

Chain of Ratio of Nucleoli Translocation and Cytoplasm, AR (gene 367) (P10275 whole entry, looked up): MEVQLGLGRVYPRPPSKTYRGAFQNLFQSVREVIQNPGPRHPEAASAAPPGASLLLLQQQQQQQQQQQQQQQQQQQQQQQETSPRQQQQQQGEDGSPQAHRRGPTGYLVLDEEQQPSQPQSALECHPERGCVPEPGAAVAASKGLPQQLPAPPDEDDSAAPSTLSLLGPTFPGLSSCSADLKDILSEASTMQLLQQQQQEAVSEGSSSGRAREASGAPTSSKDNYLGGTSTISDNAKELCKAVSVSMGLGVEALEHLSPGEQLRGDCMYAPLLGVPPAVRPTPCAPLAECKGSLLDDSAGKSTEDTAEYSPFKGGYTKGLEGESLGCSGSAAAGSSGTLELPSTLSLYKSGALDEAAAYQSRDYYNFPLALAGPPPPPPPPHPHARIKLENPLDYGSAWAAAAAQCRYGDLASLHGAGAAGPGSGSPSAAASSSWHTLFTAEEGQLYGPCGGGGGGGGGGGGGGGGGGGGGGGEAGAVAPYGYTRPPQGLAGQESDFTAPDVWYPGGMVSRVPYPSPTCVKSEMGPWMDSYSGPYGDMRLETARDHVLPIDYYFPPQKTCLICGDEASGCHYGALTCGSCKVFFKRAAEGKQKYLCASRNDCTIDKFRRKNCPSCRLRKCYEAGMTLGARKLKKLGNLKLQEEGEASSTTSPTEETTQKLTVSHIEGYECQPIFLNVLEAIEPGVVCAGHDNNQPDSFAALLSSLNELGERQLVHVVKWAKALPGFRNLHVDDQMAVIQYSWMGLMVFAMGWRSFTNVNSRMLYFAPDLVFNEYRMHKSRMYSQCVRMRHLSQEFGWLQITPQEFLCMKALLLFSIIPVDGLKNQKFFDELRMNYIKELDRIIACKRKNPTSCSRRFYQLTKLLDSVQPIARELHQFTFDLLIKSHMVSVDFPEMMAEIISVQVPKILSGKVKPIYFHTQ
Chain of Nucleoli Translocation, AR (gene 367) (P10275 whole entry, looked up): as above
Chain of Retinoic acid receptor RXR-alpha (Homo sapiens) (P19793 whole entry, looked up, the tested form may be a part): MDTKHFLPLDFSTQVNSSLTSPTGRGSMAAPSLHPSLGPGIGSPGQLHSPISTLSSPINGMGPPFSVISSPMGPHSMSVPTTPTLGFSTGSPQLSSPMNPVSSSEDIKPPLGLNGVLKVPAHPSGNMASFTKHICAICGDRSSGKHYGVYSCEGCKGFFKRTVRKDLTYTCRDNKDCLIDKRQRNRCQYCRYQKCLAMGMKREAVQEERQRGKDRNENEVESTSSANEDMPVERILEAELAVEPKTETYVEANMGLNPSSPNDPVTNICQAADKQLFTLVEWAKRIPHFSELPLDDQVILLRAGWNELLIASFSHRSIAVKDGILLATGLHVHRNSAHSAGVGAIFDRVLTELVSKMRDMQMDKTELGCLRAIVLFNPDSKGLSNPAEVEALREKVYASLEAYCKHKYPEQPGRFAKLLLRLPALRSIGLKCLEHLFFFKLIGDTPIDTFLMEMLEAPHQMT

CSC1=N[C@@](C)(c2ccccc2)C(=O)N1Nc1ccccc1
outcome [1]: inactive | outcome [2]: inactive | AC50 [3]: 50 µM (active)

CCNc1nc(Cl)nc(NC(C)(C)C#N)n1
outcome [4]: inactive | outcome [5]: inactive | outcome [6]: inactive | outcome [7]: inactive | outcome [8]: inactive | outcome [9]: inactive | outcome [10]: inactive | outcome [11]: inactive | outcome [12]: inactive | outcome [13]: inactive | outcome [14]: inactive | outcome [15]: inactive

CCOP(=S)(OCC)SCCSCC
outcome [3]: inactive

CC(C1CC1)C(O)(Cn1cncn1)c1ccc(Cl)cc1 (stereo unspecified)
outcome [4]: inactive | outcome [5]: inactive | outcome [6]: inactive | outcome [7]: inactive | outcome [8]: inactive | outcome [9]: inactive | outcome [10]: inactive | outcome [11]: inactive | outcome [12]: inactive | outcome [13]: inactive | outcome [14]: inactive | outcome [15]: inactive | AC50 [3]: 35.3 µM (active)

CC[C@H](C)[C@H]1O[C@]2(C=C[C@@H]1C)C[C@@H]1C[C@@H](C/C=C(\C)[C@@H](O[C@H]3C[C@H](OC)[C@@H](O[C@H]4C[C@H](OC)[C@@H](NC)[C@H](C)O4)[C@H](C)O3)[C@@H](C)/C=C/C=C3\CO[C@@H]4[C@H](O)C(C)=C[C@@H](C(=O)O1)[C@]34O)O2
AC50 (DIO1 (gene 1733)): 26 µM (active) | AC50 [3]: 25.7 µM (active)

COP(=O)(OC)SCn1c(=O)oc2cc(Cl)cnc21
outcome [16]: inactive | outcome [17]: inactive | outcome [18]: inactive

CCc1cccc(CC)c1N(COC)C(=O)CCl
outcome [16]: inactive | AC50 [17]: 12.8 µM (active) | outcome [18]: inactive | AC50 [3]: 36.6 µM (active)

Cc1nn(-c2cc(NS(C)(=O)=O)c(Cl)cc2Cl)c(=O)n1C(F)F
outcome [16]: inactive | outcome [17]: inactive | outcome [18]: inactive

CON=C(C(=O)OC)c1ccccc1CON=C(C)c1cccc(C(F)(F)F)c1
outcome [1]: inactive | outcome [4]: inactive | outcome [5]: inactive | outcome [6]: inactive | outcome [7]: inactive | outcome [8]: inactive | outcome [2]: inactive | outcome [9]: inactive | outcome [10]: inactive | outcome [11]: inactive | outcome [12]: inactive | outcome [13]: inactive | outcome [14]: inactive | outcome [15]: inactive | AC50 [3]: 8.73 µM (active)

C[N+]1(C)CCCCC1
outcome [19]: inactive | outcome [16]: inactive | outcome [17]: inactive | outcome [18]: inactive

CCOP(=S)(Oc1cnc(C(C)(C)C)nc1)OC(C)C (stereo unspecified)
AC50 [3]: 59.3 µM (active)
